About 83,000 compounds went through this panel and 20% of them were active in at least one assay; those are over-represented in the sample as a whole.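 Plates (96-well) were seeded with cells, treated with compound at one concentration, and incubated for 48 hours before percent growth was determined.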 Unmarked numbers belong to inactive results. Active and inactive are the calls of the source.

The test system of this test is BT-549 breast. Kind of test: NCI-60 one-dose screen, 48 h (100 = growth as untreated, 0 = no growth, -100 = all killed). Particulars: 10 µM unless noted. How it is done: Growth inhibition of the BT-549 human tumor cell line is measured as a screen for anti-cancer activity. Cells are grown in 96 well plates and exposed to the test compound for 48 hours. Compounds are tested at a single concentration, which is 10^-5 M for most compounds. The reported endpoint is percent growth (GI% or GIPRCNT), where numbers from 0 - 100% represent growth inhibition, and numbers from -100% - 0 represent cell death. For example, a value of 40 represents 60% growth inhibition. A value of 0 means no net growth occurred over the course of the experiment. A value of -40 indicates 40% of cells at the beginning of the experiment died by the end of the experiment. A value of -100 means all cells are dead at the end of the experiment.
NCI-60 Human Tumor Cell Lines Screen was performed using the standard one-dose NCI protocol, which is described in more detail at https://dtp.cancer.gov/discovery_development/nci-60/default.htm.
Compounds with GIPRCNT values below 10 were considered active. Activity score was based on GIPRCNT using the following formula: […]
Score is 0 for GIPRCNT values of 100 or above, 50 for GIPRCNT values of 0, and 100 for GIPRCNT values of -100.
`Cc1cc(Nc2ncc(Cl)c(Nc3ccccc3S(=O)(=O)C(C)C)n2)c(OC(C)C)cc1C1CCNCC1`: the growth was -78.4% (active).

Regarding `CC1(C)NC(=O)c2[nH]c3c(Cl)c(Cl)ccc3c2C1C#N` (stereo not given), the growth was 73.3%.

Consider `Cn1c(=O)c(F)c(Nc2ccc(I)cc2F)c2c(=O)n(C[C@@H](O)CO)cnc21`, for which the growth is 60.6%.

Consider `Cn1cc(-c2cnn3c(N)c(Br)c([C@@H]4CCCNC4)nc23)cn1`, for which the growth is 52.1%.

On to `N#Cc1c(C(F)(F)F)cc(Nc2ccc3nc(NCCN4CCCC4)oc3c2)n2c1nc1ccccc12`, for which the growth was 72.3%.

Turning to `O=C1CC(c2ccc(Cl)cc2)c2ncn(-c3cccc(Cl)c3)c2N1` (stereo not given), the growth is 52.5%.

Turning to `Cc1cc(-c2cc(OC(=O)c3ccccc3)ccc2Cl)cc2nnc(Nc3ccc(OCCN4CCCC4)cc3)nc12`, the growth was 110%.

In the case of `CC(=O)Nc1cccc(-n2c(=O)n(C3CC3)c(=O)c3c(Nc4ccc(I)cc4F)n(C)c(=O)c(C)c32)c1`, the growth was 60.7%.

In the case of `CC(C)(C)CC(C)(C)Nc1c(-c2c(O)c3ccccc3oc2=O)nc2c(Cl)cc(C(F)(F)F)cn12`, the growth was 78.7%.

For `C=C1C(=O)O[C@H]2[C@H]1CC/C(CNC(=O)c1cc3cc(OC)ccc3[nH]1)=C\CC[C@@]1(C)O[C@@H]21`, the growth is -68.1% (active).

Take `CCN(CCCOc1ccc2c(Nc3cc(CC(=O)Nc4cccc(F)c4)[nH]n3)ncnc2c1)CCOP(=O)(O)O`: the growth was 75.9%.

Consider `CO[C@@H](C(=O)N1Cc2[nH]nc(NC(=O)c3ccc(N4CCN(C)CC4)cc3)c2C1)c1ccccc1`, for which the growth is -10.8% (active).

Regarding `Cc1[nH]c(/C=C2\C(=O)Nc3ccc(F)cc32)c(C)c1C(=O)NC[C@H](O)CN1CCOCC1`, the growth was 37.8%.

On to `C/C(=C(/c1ccc(Cl)cc1)c1ccc(OCCN2CCCCC2)cc1)c1ccccc1`, for which the growth was 81.3%.

In the case of `COc1ccc(-c2cc3c(oc2=O)-c2ccccc2OC3OC(C)=O)cc1` (stereo not given), the growth is 102%.

For `C[N+](C)(CCOC(c1ccccc1)c1ccccc1)CC(=O)OCc1ccccc1`, the growth was 94.8%.

On to `ClCc1ccc(-c2ccc(Cn3cnc4nc(Cl)nc(Cl)c43)cc2)cc1`, for which the growth is -44.8% (active).

Consider `C/C=C/C=N/NC(=S)Nc1ccccc1`, for which the growth is 96.5%.

Regarding `Nc1c(C(=O)c2ccccc2)sc2nc(-c3cccs3)cc(-c3cccs3)c12`, the growth is 50.9%.

Consider `Nc1ncnc2c1ccn2-c1cccc(NC(=O)c2ccc(N3CCOCC3)c(C(F)(F)F)c2)c1`, for which the growth is 57.5%.

As to `COc1cc(C2CC(c3ccc(Cl)cc3)=NN2c2ccc(Cl)cc2)cc(OC)c1OC` (stereo not given), the growth was 95.6%.

In the case of `Clc1ccc2c(NCCNc3nc(N4CCCC4)nc4ccccc34)ccnc2c1`, the growth was -11.3% (active).

Consider `C[C@@H](C[C@H](CCO)c1cc(C(F)(F)F)cc(C(F)(F)F)c1)c1ccc2ccccc2c1`, for which the growth is 102%.

Consider `COCCOc1cnc2ccn([C@H](C)c3nnc4c(F)cc(-c5cnn(C)c5)cn34)c(=O)c2c1`, for which the growth was 105%.

For `CC(=Nc1ccccc1)C1=C(O)C(Cc2ccccc2)NC1=O` (stereo not given), the growth was 13.9%.

For the molecule `O=C(Cn1ccnc1)Nc1ccc(-c2nc3ccccc3s2)cc1`, the growth is 65.1%.

For the molecule `CNC(=O)c1ccccc1Nc1nc(Nc2ccc3c(c2OC)CCC[C@H](N2CCN(CCO)CC2)C3)ncc1Cl`, the growth was 29.7%.

As to `COc1ccc(C(=O)N2c3ccccc3Sc3ccccc32)c(F)c1`, the growth was 22.7%.

With `CN(C)CCn1c(=O)c2c3cc4c(cc3n(CCN(C)C)c2c2ccc(Cl)cc21)OCO4`, the growth is 63.6%.

Regarding `CC(C)CC(=O)Nc1n[nH]c2c1CN(C(=O)C1CCN(C)CC1)C2(C)C`, the growth is 33.7%.

For `O=C(c1ccccc1)C(c1ccccc1)N1CCOCC1` (stereo not given), the growth was 110%.

Take `CCOC(=O)c1sc(NC(=O)COc2ccc(/C=C3\Cc4ccc(Cl)cc4C3=O)cc2)nc1C`: the growth is 94.5%.

With `CC(C)(C)C(=O)OCOP(=O)(OCOC(=O)C(C)(C)C)C1CCCN(OC(=O)c2ccccc2)C1=O` (stereo not given), the growth is 7.84% (active).

On to `COc1cccc(Nc2ncnn3ccc(CN4CC[C@@H](N)[C@H](O)C4)c23)c1`, for which the growth was 48.3%.

Consider `CCCCN1CCCC[C@@H]1C(=O)N[C@H](C(=O)N(C)[C@H](CCc1nc(C(=O)N[C@@H](Cc2ccccc2)C[C@H](C)C(=O)OC)cs1)C(C)C)C(C)C`, for which the growth is 52.3%.

For `CNC(=O)c1cc(Oc2ccc(NC(=O)Nc3cc(C(C)(C)C)nn3-c3ccc4ncccc4c3)c(F)c2)ccn1`, the growth was -38.2% (active).

Turning to `C=CCC(=O)N[C@H](/C=C/C(=O)O)Cc1ccc(-c2cc(Cl)cc(Cl)c2)cc1`, the growth was 92%.

For the molecule `O=C(NO)c1ccc(Cn2c(=O)n(CCc3ccccc3)c(=O)c3ccccc32)cc1`, the growth is 52.4%.

`CCN(CCN(C)C)C(=O)CNCc1cc(C(N)=O)ccn1`: the growth is 102%.

As to `COc1cc2c3c(c1)nc(C)n3CCC2`, the growth was 94.2%.

These data come from PubChem BioAssay (NCI).
